# From PubChem
# D3 ag = activates the human D3 dopamine receptor | AID 652048 | max activation, % | 410,000 compounds, 0.58% hits | D3R DiscoveRx beta-arrestin cells, luminescence, 90 min | P35462; in the data active = max activation above about 30%; also: 0% is about no effect
# Target sequence (P35462 whole entry, looked up): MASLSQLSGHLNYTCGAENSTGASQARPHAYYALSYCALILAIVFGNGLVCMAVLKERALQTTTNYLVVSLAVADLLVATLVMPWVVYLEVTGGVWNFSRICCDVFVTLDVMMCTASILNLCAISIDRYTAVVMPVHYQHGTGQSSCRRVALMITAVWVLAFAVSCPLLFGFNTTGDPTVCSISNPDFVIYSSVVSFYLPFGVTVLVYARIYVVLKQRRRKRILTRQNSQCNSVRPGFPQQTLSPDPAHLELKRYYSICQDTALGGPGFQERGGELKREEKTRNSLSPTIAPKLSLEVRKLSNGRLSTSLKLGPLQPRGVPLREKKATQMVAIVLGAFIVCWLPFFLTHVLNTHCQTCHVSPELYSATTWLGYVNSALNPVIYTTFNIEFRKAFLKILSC
#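 Cells at 1500/well, incubated overnight, then treated with pinned compounds (dopamine as control) for 90 min at 37 degrees C. DiscoveRx reagent added for 30 - 60 minutes at room temperature; luminescence read.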
# ERG Ets-DNA blk = blocks human ERG Ets domain binding to DNA; P11308; fluorescence polarization, His-ERG Ets domain / labelled DNA; 370,000 compounds, 0.028% hits; Potency, µM (highest dose often 76.9 µM), without a hit: at the top dose FP activity, negative = inhibition, actives largely listed as inhibitors; active = well fitted inhibition curve with a large enough effect in the polarisation, with a control signal flat; inconclusive = small, poorly fitted or top-dose-only effect, or effect the other way, or a change in a side signal; inactive = no such curve, though single readings can be large or run the other way; the % refers to the polarisation;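 also: polarization taken with two DNA probes labelled with fluorescein and Texas red; potency is read from the fitted curve at half-maximal effect; % of control where 0% means no effect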
#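 His-tagged ERG Ets domain (1 uM in the protein solution; 300mM KCl, 50mM Tris-HCl, 1mM EDTA, 1mM DTT, pH 7.5) received compound, then a probe mix of 5 nM fluorescein-DNA and 100nM Texas-615-DNA. Fluorescence polarization was read for both dyes.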
# D1 PAM = potentiators of human D1 dopamine receptor. HEK293 TREx D1 cells, calcium flux, dopamine EC20 potentiation. potentiation, % at 10 µM. 360,000 compounds, 0.036% hits. AID 504651; in the data active = potentiation above about 30%; also: 0% is about no effect
# D1 antagonist = antagonists of human D1 dopamine receptor. HEK293 TREx D1 cells, calcium flux, dopamine EC80; hits give low values. P21728. activity change, negative = inhibition, % at 10 µM. 360,000 compounds, 3.2% hits; in the data active = activity change below about -30%; also: % is scaled to controls: 0 for no effect and ±100 for the full control effect
#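 Cells carrying a force-coupled, tetracycline-inducible human D1 receptor report calcium flux. Each well gets a 10 s baseline, compound with 180 s monitoring, then an EC80 dopamine stimulus with a second 180 s kinetic read.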
# DRD3 antagonist = antagonists of human D3 dopamine receptor | P35462 | D3R cells, DiscoveRx beta-arrestin luminescence, antagonist mode; hits give low values | max response, negative = inhibition, % | 360,000 compounds, 2.5% hits; in the data active = max response below about -50%; inconclusive = no clear call, values can overlap the other calls; also: % is scaled to controls: 0 for no effect and ±100 for the full control effect
#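 Cells plated overnight at 1500 cells/well, then exposed to library compounds with dopamine controls for 90 minutes at 37 degrees C. DiscoveRx reagent added for 30–60 minutes at room temperature; luminescence read, quantitative HTS format.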
# D1 agonist = activates the human D1 dopamine receptor | activation, % at 2 µM | AID 504660 | 360,000 compounds, 1% hits | HEK293 T-REx D1 cells, calcium flux, agonist mode; in the data active = activation above about 30%; also: 0% is about no effect
#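 Agonism was scored from calcium flux recorded over 180 s (1 read/s) after pintool compound addition, following a 10-cycle baseline. Cells were inducible force-coupled HEK293 TREx D1, plated overnight at 30 C and loaded with no-wash calcium dye.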
# * = called active by the depositor; ? = inconclusive; nt = not tested or not shown; ! = a repeat was not active. In the library only some 6.1% were active in any assay of this set; here they are far more common.
SMILES,D3 ag,ERG Ets-DNA blk,D1 PAM,D1 antagonist,DRD3 antagonist,D1 agonist
CCN(C(=O)COc1ccc(F)cc1Br)c1c(N)n(Cc2ccccc2)c(=O)[nH]c1=O,0,-7%,-4,-40*,42,2
O=C1Nc2ccccc2C(=O)N2c3ccccc3NC(=O)C12 (stereo not given),2,nt,nt,nt,59,nt
CN1CCCN(Cc2ccccc2C(F)(F)F)CC1,-6,-3%,-3,-21,-84*,4
O=C(NCC1CCCO1)C1CCCN(S(=O)(=O)c2cccc(C(F)(F)F)c2)C1 (stereo not given),5,-8%,3,8,19,7
NS(=O)(=O)c1ccc(NC2=CC(=O)C(=O)c3ccccc32)cc1,-7,-2%,-6,-6,-53*,1
CC(C)c1ccc2c(c1)C1(NN=C(c3ccccc3)S1)C(=O)N2 (stereo not given),-10,0%,-1,-6,10,2
CCCNC(=S)Nc1cccc(C(F)(F)F)c1,2,3%,-2,-12,0,17
Oc1ccc(-c2nc(-c3ccccc3)c(-c3ccc(Br)cc3)[nH]2)cc1,-26,0%,0,6,nt,0
COc1ccccc1OCCOCCN1CCCC1,-6,-2%,0,-1,9,2
COc1ccc(-c2cc(C(F)(F)F)nc(S(C)(=O)=O)n2)cc1,-19,0%,-1,-22,-75*,2
CCN1C(=O)[C@H]2[C@@H](c3ccc(C)cc3)N3C(=O)N(c4ccc(C)cc4)C(=O)[C@@]3(Cc3ccccc3)[C@H]2C1=O,48*,-7%,-8,-15,43,3
Cc1ccc(CS(=O)(=O)Cc2ccc(C(=O)NC3CCCCCC3)o2)cc1,1,2%,-2,6,2,0
CCCCCNCc1cccc(Br)c1,-31,nt,-7,-16,-63*,7
COc1ccccc1CN1CCN(Cc2nc(-c3ccc(C)cc3)oc2C)CC1,-25,-2%,-4,-28,-17,8
CCCCOc1cc(C(=O)OCCN(CC)CC)ccc1N,-41,-2%,2,1,-19,4
Cc1ccc(S(=O)(=O)NNC(=O)C2CCN(Cc3ccccc3)CC2)cc1,-10,7%,-2,7,-63*,1
CN(C)CCCN(C(=O)c1ccc([N+](=O)[O-])o1)c1nc2cc3c(cc2s1)OCO3,1,-3%,-2,-47*,-14,1
Cc1cccc(Cn2c(SCc3ccc(C(=O)NCc4ccccc4F)cc3)nc3ccncc32)c1,-20,5%,-5,10,nt,8
O=c1c2ccccc2nc2c3ccccc3c(NCc3ccco3)nn12,7,2%,1,-15,16,1
CCCCN(C)CC(O)Cn1cc(/C=C/C(=O)c2ccc(OCC)cc2)c2ccccc21 (stereo not given),-13,-7%,-3,-56*!,nt,41*
CCC(=O)N1CCc2cc(S(=O)(=O)NC(CC(C)C)C(=O)NCc3ccc(F)cc3)ccc21 (stereo not given),-2,4%,4,-40*,nt,-1
Cc1ccc(S/C=C\C(=O)c2ccccc2)cc1,-28,-4%,-6,7,-53*,4
CC1CCN(C(=O)c2ncn3c2c(=O)[nH]c2ccccc23)CC1,0,nt,nt,nt,9,nt
O=C(CSc1nccn1-c1ccc(Cl)cc1)NCc1ccc2c(c1)OCO2,-2,6%,-4,-7,17,1
c1ccc(OCc2nn3c(-c4n[nH]c5c4CCC5)nnc3s2)cc1,7,0%,-1,6,-52*,2
SMILES,D3 ag,ERG Ets-DNA blk,D1 PAM,D1 antagonist,DRD3 antagonist,D1 agonist
O=C(CCCSc1ccccc1)Nc1ccc(Cl)c(S(=O)(=O)N2CCOCC2)c1,-1,nt,-3,-5,33,6
Cc1ccc(NC(=O)CSc2nn(-c3ccccc3)c(=S)s2)cc1S(=O)(=O)N(C)C,6,7%,-4,-11,-63*,15
COc1ccc(O)c(/C=N/Nc2nc(Nc3ccccc3)nc(-n3nc(C)cc3C)n2)c1,-39,2%,-7,-11,-117*,1
O=C(Nc1ccc(S(=O)(=O)NCc2ccccc2)cc1)c1ccccc1[N+](=O)[O-],0,-12%,-7,-72*,-2,16
NCCN1C(=O)c2ccccc2C1(O)c1ccc(Cl)cc1 (stereo not given),-7,nt,nt,nt,?,nt
COCC(=O)Nc1ncc(S(=O)(=O)c2ccc([N+](=O)[O-])cc2)s1,-4,8%,-4,4,-13,3
Cc1ccc(-n2c(SCC(=O)OC(C)C)nnc2-c2ccncc2)cc1,1,-2%,4,8,?,38*
CCCn1nnnc1NCc1ccc(SC)cc1,6,-21%,1,3,-4,0
C=CCn1c(SCC(=O)N2CCCCC2)nc(O)cc1=O,-10,nt,0,-63*,-22,1
CCNc1nc(CN2CCCCC2)nc2scc(-c3ccccc3)c12,-5,0%,-8,-38*,-11,3
O=C(CCCN1C(=O)S/C(=C/c2ccccc2)C1=S)Nc1ccc(C(=O)O)cc1,4,16%,-2,-40*,-25,4
Cc1ccc(CNC(=O)CN2CCCC(C)C2)cc1 (stereo not given),-6,3%,-3,10,-71*,2
CC(=O)Oc1ccc2ccc(=O)oc2c1,4,-4%,-2,-4,4,-4
Clc1ccc2c(NCc3ccccc3)ccnc2c1,5,-5%,-5,-38*,26,21
COc1ccc2c(COC(=O)c3cccc(S(=O)(=O)NCC(C)C)c3)cc(=O)oc2c1,32*,8%,-3,-4,46,7
CCS(=O)(=O)c1ncc(Cl)c(C(=O)NCc2ccc(OC)cc2)n1,-28,1%,-4,-21,nt,1
CC(=O)OCCCNc1cc(Sc2nc3ccccc3s2)c2nonc2c1[N+](=O)[O-],-17,0%,-3,12,-78*,0
O=C(OCCN1CCCCC1)c1ccccc1F,-28,26%,1,8,-24,0
COc1ccc(S(=O)(=O)N2CCN(C(=O)c3c(C)nn(-c4ccccc4)c3Cl)CC2)cc1,-15,-1%,-1,-8,0,2
CC(=O)c1ccc2c(c1)N(Cc1ccc3ccccc3c1)C(=O)C(C)S2 (stereo not given),-6,nt,nt,nt,-75*,nt
CN(CCOc1ccc(Cl)cc1)C(=O)C1=CC=CN2CCS(=O)(=O)N=C12,-9,7%,nt,nt,-20,nt
Cc1c(OC(C)C(=O)NCCCN2CCOCC2)ccc2c1oc(=O)c1ccccc12 (stereo not given),-3,-9%,5,-11,13,8
